# According to PubChem BioAssay AID2314 (National Center for Advancing Translational Sciences (NCATS), 2010):
# Screen size: about 300,000 compounds; about 37,000 (12%) were called active. For the sample, actives were picked, then their nearest neighbours and some compounds at random. Values without a mark were called inactive. Rule as the data show it: active = max response mostly above about 13% (no sharp cut-off); inactive = mostly below about 14%.
# Assay: Cycloheximide Counterscreen for Small Molecule Inhibitors of Shiga Toxin; also: read at 38.3 µM for the half of the compounds with a filed dose; 0% is about no effect
# Conditions: cell reporter, cycloheximide protein synthesis inhibition counterscreen; hits give high values
row,SMILES,max response
1,CCCCn1c(=O)c(CCC(=O)OCC(=O)Nc2ccc(C)c(Cl)c2)nc2ccccc21,-1.67%
2,COc1ccc(OC)c(NC(=O)CN(Cc2ccc(Cl)cc2)S(C)(=O)=O)c1,-2.07%
3,COc1ccc(Cl)cc1NC(=O)Cn1nc(-c2ccc(C)cc2)n(C)c1=S,0.595%
4,Cc1ccc(NC(=O)c2sccc2C)cc1[N+](=O)[O-],54.5% (active)
5,Cc1cc(C)c(SCCc2ccncc2)c(C)c1,1.01%
6,O=C(Nc1cccnc1)c1ccc(Cl)cc1[N+](=O)[O-],-1.02%
7,O=C(CC(n1cncn1)C(Cl)(Cl)Cl)c1ccc([N+](=O)[O-])cc1 (stereo not given),-2.22%
8,COc1ccccc1C(C)NC(=O)Cc1ccsc1 (stereo not given),5.18%
9,NC(=O)N1CCc2ccccc21,-6.54%
10,Cn1c(=O)c2c(nc(Br)n2CCSc2nc3ccccc3o2)n(C)c1=O,-1.28%
11,CCOc1ccc(Nc2oc(Cc3ccccc3)nc2C#N)cc1,31.6% (active)
12,Cc1ccc(C(C[N+](=O)[O-])c2c(C)cc3ccccn23)cc1 (stereo not given),-2.05%
13,Cc1nc(NC(=O)C23CCC(C)(C(=O)O2)C3(C)C)sc1C (stereo not given),-1.47%
14,Fc1ccc(Cl)cc1-c1nc(Nc2ccncc2)c2nccnc2n1,1.12%
15,O=C(c1c(F)cccc1F)N1CCN(S(=O)(=O)c2ccc3c(c2)OCCO3)CC1,13.2%
16,Cc1ccc(C)c(NC(=S)NNC(=O)c2csc(C)c2)c1,10.1%
17,COc1cccc(-c2cc(C(=O)N/N=C/c3ccc(OC)c(COC(C)=O)c3)c3ccccc3n2)c1,2.97%
18,Cc1cc(=O)[nH]c(N/N=C/c2c(C)nn(-c3ccccc3Cl)c2Cl)n1,10.2% (active)
19,CC(=O)Nc1ccc(N2CCOCC2)c(C(=O)Nc2cccc(C)c2)c1,-4.06%
20,O=C(c1ccc(Oc2ccc(Cl)cc2)c([N+](=O)[O-])c1)N1CCCC1,-3.06%
21,CN1C(=O)/C(=N/OC(=O)c2ccccc2Br)c2ccccc21,3.18%
22,NC1=NC(=O)C(Cc2cccc(Cl)c2Cl)S1 (stereo not given),-1.63%
23,NC(=O)CC(NC(=O)Cc1ccc(Br)cc1)c1ccc(NC2CC3CCC2C3)c([N+](=O)[O-])c1 (stereo not given),8.14%
24,COc1ccccc1NC(=O)C1CCCN1S(=O)(=O)c1ccc(Cl)cc1 (stereo not given),0.961%

row,SMILES,max response
1,Cc1ccc(S(=O)(=O)/N=C(\N)c2ccc(F)cc2)cc1,6.04%
2,Cc1ccc(CN(C)Cc2cc(=O)oc3cc(C)c(Cl)cc23)cc1,8.9%
3,CCOc1ccc(NC(=O)N(CCC(C)C)C(C)c2ccco2)cc1 (stereo not given),8.57%
4,O=C(O)CC/C(=C\c1cc2c(cc1Br)OCO2)c1nc2ccccc2s1,0.661%
5,CCCn1c(C2CCCN2c2nc(-c3ccc(C)cc3)cs2)nc2cc(Cl)c(N3CCCCC3)cc21 (stereo not given),2.93%
6,CCc1ccc2[nH]c(=O)c(Cc3ccccc3)c(O)c2c1,0.407%
7,Cn1c(=O)c2c(nc(N3CCCCCC3)n2CC(=O)c2ccc(Br)cc2)n(C)c1=O,4.19%
8,Cc1ccc(-c2csc(NC3OC(=O)c4ccccc43)n2)cc1 (stereo not given),21.8% (active)
9,Cc1ccc(S(=O)(=O)NCC(=O)Nc2ccc3c(c2)OCCO3)cc1,6.27%
10,O=C(Nc1cccnc1)c1ccc2c(c1)OCO2,19.3% (active)
11,CCN(c1ccc(NC(=O)COC(=O)CCc2nc3ccccc3n2-c2ccccc2)cc1)C(C)C,6.5%
12,CCOCc1nnc(NC(=O)CCC2CCCCC2)s1,9.52%
13,Cc1cccc(N(C)C(=O)c2cc(S(=O)(=O)N3CCCCC3)c[nH]2)c1,-1.63%
14,O=C(Nc1nnc(C2CC2)s1)C1=NN(C2CCS(=O)(=O)C2)C(=O)CC1 (stereo not given),-6.02%
15,CCOC(=O)CN(C)Cc1c[nH]c2ccccc12,0.657%
16,COc1cc2nc(CN(C)Cc3ccc(F)cc3)[nH]c(=O)c2cc1OC,-2.34%
17,O=C(COC(=O)c1ccc2c(c1)OCCO2)NCc1ccccc1,10.5%
18,C[C@H](NC(=O)c1nc[nH]c1C(=O)NCC(=O)OC(C)(C)C)c1ccccc1,3.3%
19,COc1ccc(C(=O)OCC(=O)NC(=O)CCSc2ccccc2)cc1,3.82%
20,O=C(NCc1ccc(Cl)cc1)C1CCN(S(=O)(=O)c2cccs2)CC1,-3.46%
21,COc1cccc(NC(=O)CN(C)C(=O)c2ccccc2CCc2ccccc2)c1,-2.98%
22,C=CCn1c(SCC(N)=O)nnc1-c1cc2c(s1)CCC(CC)C2 (stereo not given),29.3% (active)
23,Nc1ccc(-c2sc(N)nc2-c2ccccc2)cc1,1.13%
24,Cc1ccccc1NC(=O)N1CCCC1C(=O)NCc1ccccc1 (stereo not given),-1.83%

row,SMILES,max response
1,Cc1cc(OC(=O)c2ccccc2Cl)ccc1N1C(=O)CCC1=O,43.6% (active)
2,COc1ccc(C)cc1-n1nnnc1SCC(=O)c1cc(C)n(Cc2ccco2)c1C,27.1%
3,CCCC(=O)Nc1ccc2c(c1)nc1n2CCSC1,24.1% (active)
4,COCCCNC(=S)N1CCN(c2nc(-c3cccc(OC)c3)cs2)CC1,9.62%
5,O=C(Nc1ccccc1C(=O)NCC1CCCO1)c1ccccc1F (stereo not given),14.1%
6,Cn1cc(C(=O)c2ccc(Cl)cc2Cl)cc1C(=O)NN,-5.78%
7,CCOC(=O)CSc1nnc(-c2cccc(Br)c2)o1,-2.27%
8,COCCNC(=O)COc1ccc(N(C)S(=O)(=O)c2ccc3ccccc3c2)cc1,-5.19%
9,O=C(O)CC(CC(=O)N1CCOCC1)c1ccccc1 (stereo not given),-2.32%
10,Cc1ccccc1Nc1nc(N)nc(CSc2ccccc2)n1,67% (active)
11,COc1cccc2c(C)c(C(=O)O)[nH]c12,33.1% (active)
12,CCCCCNC(=O)C1c2ccccc2Oc2ccccc21,-1.28%
13,NC(=O)C1CCN(C(=O)CC2C(=O)NCCN2Cc2cccc(Oc3ccccc3)c2)CC1 (stereo not given),-2.74%
14,CNC(=O)n1ccc(C(=O)N2CCCCC2)n1,1.48%
15,O=C(NCc1ccccc1Cl)c1csc2c1CCCCC2,-0.0989%
16,O=C(NCc1cccc(CNC(=O)Nc2cccc(O)c2)c1)Nc1cccc(O)c1,-1.08%
17,COc1ccc(-c2csc3nc(-c4ccccc4F)oc(=O)c23)cc1OC,-1.13%
18,COc1ccc(N(CC(=O)N2CCCCCC2)S(=O)(=O)c2ccccc2)cc1,4.89%
19,COCCN1C(=O)C(=O)/C(=C(/O)c2ccc(S(=O)(=O)N3CCOCC3)cc2)C1c1ccc(OC)c(OC)c1 (stereo not given),-0.449%
20,COc1ccccc1CSc1nc2ccccc2[nH]1,41% (active)
21,CN(c1ccc(C(=O)NCCC2=CCCCC2)cc1)S(C)(=O)=O,35.4% (active)
22,COc1ccc(-c2ocnc2C(=O)Nc2ccc3c(c2)CCC3)cc1,-4.1%
23,CCOC(=O)c1[nH]c2ccc(OC)cc2c1NC(=O)CCN1CCN(Cc2ccccc2)CC1,2.39%
24,O=C(Cn1cc(C(=O)C2CC2)c2ccccc21)Nc1ccccc1Cl,-7.35%

row,SMILES,max response
1,N#CCC(=O)N/N=C/c1cn(Cc2ccc3ccccc3c2)c2ccccc12,1.05%
2,CCc1c2c(nc3ccc(O)cc13)-c1cc3c(c(=O)n1C2)COC(=O)[C@]3(O)CC,-1.28%
3,COc1ccc(NC(=S)N2CCC(NC(=O)c3cccc(F)c3)CC2)cc1,-5.6%
4,CCOC(=O)[C@H]1[C@H]2COc3cc(OC)ccc3[C@@H]2N2C(=O)N(c3ccc(Br)cc3)C(=O)[C@@]12C,-2.74%
5,O=Cc1c(NCCc2cccc(F)c2)c2ccccc2[nH]c1=O,0.988%
6,CC(OC(=O)c1ccc2ccccc2n1)C(=O)c1ccccc1 (stereo not given),25.1% (active)
7,CSCCC(NS(=O)(=O)c1ccc2c(c1)oc(=O)n2C)C(=O)NC1CCCc2ccccc21 (stereo not given),7.75%
8,Nc1nc(SCCOc2ccccc2)n[nH]1,10.5%
9,CCCn1c(C(C)Nc2nc(-c3ccc(C)cc3)cs2)nc2cc(Cl)c(N3CCCCC3)cc21 (stereo not given),-2.37%
10,C/C(=N\N(C)C)c1ccc(OCCOc2ccc([N+](=O)[O-])cc2)cc1,10.2%
11,COc1ccc2nc(NC(=O)[C@@H]3CCCN3C(=O)c3cccs3)sc2c1,15.2% (active)
12,CCOC(=O)c1[nH]c2c(c1-c1ccccc1)C(=O)CC(c1ccc(Cl)cc1)C2 (stereo not given),5.07%
13,COc1ccc(N2C(=O)C(CC(=O)Nc3ccc(F)cc3)N(CCc3cccs3)C2=O)cc1 (stereo not given),8.62%
14,O=[N+]([O-])c1ccc2c(c1)C(O)n1nc(-c3ccccc3)nc1S2 (stereo not given),-1.52%
15,Cc1ccc(SCC(=O)c2cc(C)c(OC(=S)N(C)C)c(C)c2)cc1,26.1% (active)
16,CCCC1(C(=O)OCC)NC(c2ccc(N(C)C)cc2)C2C(=O)N(c3ccc4c(c3)OCCO4)C(=O)C21 (stereo not given),-5.79%
17,COc1ccc(Br)cc1C(=O)Nc1cccc(C)c1C,-3.3%
18,O=C(Cc1cccs1)Nc1nnc(C2CC2)s1,8.46%
19,CC1CN(S(=O)(=O)c2ccccc2)C(C)CN1S(=O)(=O)c1ccccc1 (stereo not given),-3.63%
20,C=CCN1C2CCCC1CC(NC(=S)Nc1cccc(OC)c1)C2 (stereo not given),-2.67%
21,COC(=O)C1CCCCN1C(=O)c1ccc(OC2CCN(C(C)=O)CC2)c(OC)c1 (stereo not given),-4.09%
22,CNC(=O)c1csc(-c2ccccc2)n1,13.6% (active)
23,COC(=O)c1sc(N2CCN(Cc3ccccc3)CC2)nc1N,-1.52%
